# Assay results taken from the supplement of paper PMC8726507.
# Unmarked numbers belong to inactive results.
# Test system: Plasmodium falciparum NF54-HGL (transmission to Anopheles stephensi)
# Assay: percentage of barcode signal found in uninfected mosquitoes (transmission-blocking activity); higher = stronger blocking of transmission to mosquito, active = 80 or more
# Settings: 10 µM; gametocyte preincubation time 24 h; readout time post-feed 8 days
# Experimental: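 The mixture was fed to Anopheles stephensi in 96-well plates as blood meals tagged with DNA-barcoded Asaia bacteria. Eight days later, mosquitoes were classed infected or uninfected by luminescence (mean + 5 SD of unfed controls). Barcodes were quantified by Luminex MagPlex-TAG in the pooled uninfected and infected Asaia cultures, background-corrected, and the score is % of barcode signal in uninfected mosquitoes = 100*Iu/(Iu+Ii).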
row,Structure (SMILES),percentage of barcode signal found in uninfected mosquitoes
1,O=C(C1CCCCC1)N1CC(=O)N2CCc3ccccc3C2C1 (stereo not drawn),51.6%
2,CC(C)C(C(=O)Nc1ccc(S(=O)(=O)N(C)C)cc1)c1ccc(Cl)cc1 (stereo not drawn),49.7%
3,CC(=O)NC[C@H]1CN(c2ccc(N3CCSCC3)c(F)c2)C(=O)O1,24.7%
4,CCCNC(=O)N1CCC2(CC1)CC(=O)c1cc(C)ccc1O2,11.9%
5,CCCn1c(CNc2ccccc2O)nc2ccccc21,34.7%
6,COc1ccccc1OCCCCn1c(C2CC2)nc2ccccc21,48.5%
7,COC(=O)c1c(NC(=O)c2cc3ccccc3oc2=O)sc2c1CCN(Cc1ccccc1)C2,49.1%
8,COc1cccc(OCC(=O)c2ccc(Br)cc2)c1,13.7%
9,NCC(=O)N1CCn2c(nc(-c3ccccc3)c2Nc2ccc3c(c2)OCO3)C1,80.9% (active)
10,COc1ccc(C2=NN(C3CCCCCC3)C(=O)C2(C)C)cc1OCCCCOc1ccc(-c2nn[nH]n2)cc1,7.2%
11,Nc1nccc2ccc(-c3ccc4nccn4c3)cc12,92.9% (active)
12,CN1CCN(c2nccc3nc(-c4ccc(F)c(F)c4)[nH]c23)CC1,97.2% (active)
13,c1ccc(-c2[nH]c3ccccc3c2C(c2ccccn2)N2CCCC2)cc1 (stereo not drawn),82.6% (active)
14,O=C(CCC1CCCCC1)Nc1cccc(-c2nnc(-c3ccco3)o2)c1,67.5%
15,FC(F)(F)c1cnc(Sc2nnc(-c3ccncc3)o2)c(Cl)c1,68.8%
16,Nc1ncnc2c1c(Cc1cccc3ccccc13)nn2CC1CCNCC1,74.2%
17,CNc1nnc(Sc2cnn(-c3ccccc3)c(=O)c2Cl)s1,76.3%
18,COc1ccc(-c2cc(NC(=O)c3ccc(F)cc3Cl)ccc2OC)cc1,-1.77%
19,COc1ccc(C2=NN(C3CCCCCC3)C(=O)[C@@H]3CC=CC[C@H]23)cc1OCCCCOc1ccc(-c2nn[nH]n2)cc1,63.6%

# Same assay, conditions: 20 µM; gametocyte preincubation time 24 h; readout time post-feed 8 days
row,Structure (SMILES),percentage of barcode signal found in uninfected mosquitoes
1,Clc1ccc(CN2CCN(C3=NCCN3)CC2)cc1Cl,4.45%
2,FC(F)(F)c1ccc(N(c2cccnc2)C2CCN(c3ccc(C(F)(F)F)cn3)CC2)cc1,27.4%
3,CC(C)(C)n1nc(Cc2cccc3ccccc23)c2c(N)ncnc21,0.0299%
4,OCc1ccc(-c2cncc(Nc3cccc(Cl)c3)c2)cc1,4.28%
5,CN1CCCN(C(c2ccccc2)c2ccc(Cl)cc2)CC1 (stereo not drawn),25.1%
6,COc1cc(-c2cc(-c3ccc(S(C)(=O)=O)cc3)cnc2N)ccc1O,48.6%
7,O=C(Nc1ccc(C(F)(F)F)c(C(F)(F)F)c1)c1cc(Cl)ccc1O,69.4%
8,Cc1cc(O)nc(-n2nc(C)cc2C)n1,70.1%
9,Clc1ccc(Cl)c(CO[C@H]2CCCC[C@@H]2n2ccnc2)c1,19.9%
10,c1ccc(Oc2ccc(-c3cc(N4CCNCC4)[nH]n3)cc2)cc1,27.2%
11,COc1cc(NC(=O)Cc2nn(C)c(=O)c3ccccc23)ccc1Cl,9.49%
12,Cc1cc(NCC(C)C)c2n[nH]c(-c3ccccc3)c2n1,43%
13,CC1CCCN(C(=O)C(C)Nc2cc(Cl)ccc2N2CCOCC2)C1 (stereo not drawn),15.9%
14,Cc1ccccc1CN1CCC(O)(c2ccc(Cl)c(C(F)(F)F)c2)CC1,-0.504%
15,CCc1ccc([C@@H]2C[C@H](C(F)(F)F)n3ncc(C(=O)NCc4ccc(OC)cc4)c3N2)cc1,8.67%
16,CC(c1cc(Cl)cc(Cl)c1)N(C)c1ncc2c(N)nc(N)nc2n1 (stereo not drawn),0.441%
17,CNC(=O)C1Cc2c([nH]c3cc(Cl)ccc23)C2(CCN(CCc3ccccc3)CC2)N1 (stereo not drawn),87.5% (active)
18,Cc1cc(C)n(-c2ccc(NC(=O)C3CCN(Cc4cnc(C)s4)CC3)cc2)n1,1.19%
19,COc1cc(C2=NCCN2)ccc1-c1cn(-c2cccc(C3=NCCN3)c2)nn1,46%
